# Bioassay records: PubChem BioAssay, National Center for Advancing Translational Sciences (NCATS)
# This is a sample that favours compounds with a hit; in the whole collection about 21% have one here.
# Sm TGR inh – inhibitors of Schistosoma mansoni thioredoxin glutathione reductase | Q962Y6 | purified TGR, DTNB reduction, TNB absorbance 405 nm | Potency, µM (series often up to 114 µM), without a hit: at the highest dose activity change, negative = inhibition, usual class: inhibitors | actives 3% (n = 360,000); also: potency is read from the fitted curve at half-maximal effect; % is scaled to controls: 0 for no effect and ±100 for the full control effect; nearly all actives have a fitted effect of over 60% in size
#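 Kinetic colorimetric format: TGR-catalysed, NADPH-driven DTNB reduction monitored via TNB absorbance. Enzyme dispensed at 20 nM; compound exposure 15 min at room temperature before reaction start.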
# Cycloheximide cs – counter-screen for Shiga toxin inhibitors: cycloheximide protein synthesis inhibition; cell reporter, cycloheximide protein synthesis inhibition counterscreen; max response, %; actives 12% (n = 300,000); in the data active = max response mostly above about 13%, no sharp cut-off; inactive = mostly below about 14%; also: read at 38.3 µM for the half of the compounds with a filed dose; 0% is about no effect
# Pf growth 96h – inhibits malaria parasite growth, 96 h; P. falciparum luciferase reporter growth, 96 h; actives 6.9% (n = 320,000); Potency, µM (highest dose often 28.7 µM), for inactives: at the highest dose activity change, negative = inhibition, usual class: inhibitors; AID 504834; also: potency is read from the fitted curve at half-maximal effect; % is scaled to controls: 0 for no effect and ±100 for the full control effect
#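 Plates of compound plus infected erythrocytes (2% hematocrit, 0.05% parasitemia final) incubate 96 hours, 37 C, 5% CO2. Detection reagent added; reduced luminescence from the parasites' luciferase reporter flags inhibition.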
# NS1 function inh – blocks influenza NS1 protein function; actives 0.4% (n = 270,000); Potency, µM (top dose mostly 46.1 µM), for inactives: at the top dose activity, positive = more growth; calls by dose curve; also: potency is read from the fitted curve at half-maximal effect; actives are rising curves; nearly all actives have a fitted effect of over 50% in size
#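 S. cerevisiae expressing influenza A NS1, grown in glucose, washed, then diluted 1:100 into pH 6.0 -URA galactose medium with 23 nl compound. Growth recovery read as OD600; NS1-free strain serves as control.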
# Pf growth 48h – P. falciparum growth inhibition at 48 hours (one generation) | Potency, µM (titrated, usually from 28.7 µM), for the others: top-dose activity change, negative = inhibition, most hits filed as inhibitors | actives 5.9% (n = 310,000) | P. falciparum luciferase growth in erythrocytes, 48 h | AID 504832; also: potency is read from the fitted curve at half-maximal effect; % is scaled to controls: 0 for no effect and ±100 for the full control effect
#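 Cell-based growth assay: transgenic P. falciparum expressing firefly luciferase, cultured in red cells within RPMI 1640 containing 0.5% w/v Albumax, 24 mM bicarbonate and gentamycin. A drop in luciferase activity indicates inhibition.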
# Shiga inhibitor – Shiga toxin inhibition. Vero cells, Shiga toxin protein synthesis inhibition reporter. inhibition, % at 38.7 µM. actives 9.2% (n = 290,000). AID 2315; in the data active = inhibition mostly above about 28%, no sharp cut-off; inactive = mostly below about 43%; also: 0% is about no effect
# * = called active by the depositor; ? = inconclusive; / = no result given. Unless noted, calls follow the shape of the dose curve; as a rule, active = well fitted curve in the direction sought with a large enough effect; inconclusive = small, poorly fitted or top-dose-only effect, or another doubt; inactive = no such curve, though single readings can be large; an effect the other way counts as inactive or inconclusive.
SMILES,Sm TGR inh,Cycloheximide cs,Pf growth 96h,NS1 function inh,Pf growth 48h,Shiga inhibitor
Cc1cc(S(=O)(=O)N2CCCc3ccccc32)ccc1-n1cnnn1,-2%,-2,22%,-5%,4%,1
COc1ccccc1CNCc1cc(Br)ccc1OC,-10%,12,?,/,12µM*,-5
CCC(OC(=O)c1nsc(Cl)c1Cl)C(=O)NC(C)(C)CC (stereo unspecified),/,8,-23%,-5%,10%,-5
CC(C)C(C(=O)NC1=NCCS1)c1ccc(Cl)cc1 (stereo unspecified),5%,6,?,/,3.7µM*,-5
CN(C)c1ccnc(Oc2ccc(C(C)(C)C)cc2)c1C#N,-1%,37*,?,-9%,?,73*
CCOC(=O)C1CCN(S(=O)(=O)c2ccc3c4c2CC(=O)N4CC(C)S3)CC1 (stereo unspecified),-2%,1,17%,16%,-3%,-2
Cc1ccc2[nH]c(-c3cccc(N)c3)cc2c1,5%,30*,21%,4%,39%,97*
C/C(=N/NS(=O)(=O)c1ccc(C)cc1C)c1ccc2c(c1)OCO2,-17%,6,8%,-9%,?,14
O=C(Nc1cnc2sc3c(n2c1=O)CCCC3)c1ccc(F)cc1,9%,25*,76%,-36%,40%,44*
CCOc1ccc(C(=O)CSc2nnc3ccccn23)cc1,-15%,34*,36%,-5%,/,58*
O=C(N1CCN(c2ccccn2)CC1)C(Cl)(Cl)Cl,2%,28*,2%,23%,9.3µM*,34*
CN(c1ccc([N+](=O)[O-])cc1/C=N/NC(=O)COc1ccccc1)C1CCCCC1,-9%,-4,?,8%,?,-14
COc1cccc(C(=O)Nc2cc3c(cc2C(=O)c2ccc(C)cc2)OCCO3)c1,-7%,/,/,/,/,/
Cc1cccc(-n2nc(C)cc2N)c1,-22%,13,117%,12%,66%,-8
O=C(OCC(=O)c1cccs1)c1ccccc1,4%,31*,-14%,?,137%,51
Cn1cccc1Cc1nnc(SCC(=O)Nc2ccc(F)cc2)n1-c1ccc(F)cc1,?,-5,31%,-28%,?,-18
O=C(CN1CCN(Cc2ccccc2Cl)CC1)N/N=C/C=C\c1ccccc1[N+](=O)[O-],-16%,-2,0%,8%,5%,-12
Cc1cc(CSc2ccccc2)ccc1NC(=O)c1ccc(CN2CCOCC2)cc1,-7%,-1,2.9µM*,9%,-34%,3
Cc1cc2[nH]c(=O)c(=O)[nH]c2cc1S(=O)(=O)Nc1ccccc1F,-11%,-1,-19%,7%,15%,1
CC(Oc1ccccc1)C(=O)OCc1cc(=O)n2nc(C(C)C)sc2n1 (stereo unspecified),0%,/,/,/,/,/
COc1cccc(NC(=O)Nc2ccc(C(C)(C)C)cc2)c1,3%,25*,32%,-42%,?,51*
Cc1cc(NC(=O)CSc2nnc3ccccn23)no1,-8%,-2,?,-1%,9%,-10
C=CCn1c(SCC(=O)N(C(C)CC)C2CCS(=O)(=O)C2)nc2ccccc2c1=O (stereo unspecified),0%,/,5.9µM*,/,?,/
Cc1ccsc1CN(Cc1ccco1)c1cnc(S(C)(=O)=O)nc1C(=O)Nc1ccc(Cl)cc1,-12%,/,/,/,/,/
O=C1NC(=O)N(c2ccccc2)C(=O)/C1=C/c1ccoc1,-10%,-3,12%,/,5%,15
SMILES,Sm TGR inh,Cycloheximide cs,Pf growth 96h,NS1 function inh,Pf growth 48h,Shiga inhibitor
NC(N)=NC1=NC(=O)/C(=C/c2ccccc2-n2cccn2)S1,-1%,6,-10%,/,12%,11
NN(CC(=O)O)CC(=O)O,/,/,/,1%,/,/
Cc1ccc(NC(=O)Nc2cc3c(cc2N2CCCCC2)n(C)c(=O)n3C)cc1Cl,-2%,/,/,/,/,/
CC1CC(C)CN(S(=O)(=O)c2ccc(C(=O)Nc3nnc(-c4cccs4)o3)cc2)C1 (stereo unspecified),-6%,-4,1%,-48%,?,-15
Fc1ccc(C2CC(c3ccco3)=Nc3ccccc3S2)cc1 (stereo unspecified),-2%,10,85%,/,61%,25
CCn1cnc2cc(NCc3ccc(OC)cc3)ccc21,7%,27,46%,-7%,/,46
CC(=O)N(/N=C1/C(=O)Nc2ccccc21)c1ccccc1,?,28*,155%,-11%,104%,44*
Cc1nnsc1S(=O)c1ccc(Br)cc1 (stereo unspecified),-31%,-5,?,0%,?,-13
CCn1c(=O)c([N+](=O)[O-])c(N2CCOCC2)c2ccccc21,3%,-4,10µM*,18%,8%,-5
COCCOc1cc(NC(=O)c2cccc(OC)c2)c(Cl)cc1Cl,3%,6,?,/,12µM*,33
Cc1csc(NC(=O)c2cc3c(C)nn(Cc4ccccc4Cl)c3s2)n1,0%,42*,-101%,3%,?,73
COc1ccc(OC)c(NC(=O)c2cc(S(=O)(=O)N(C)C)ccc2N2CCCC2)c1,-7%,/,?,/,13µM*,/
COc1ccc(CSc2nnc(Cc3sc(-c4ccccc4)nc3-c3ccccc3)o2)cc1,-28%,-1,2.1µM*,8%,12µM*,27
CCN(CC)c1c([N+](=O)[O-])c(=O)n(CC)c2ccccc12,6%,-1,?,-7%,13µM*,-3
COc1ccc2ccc(=O)oc2c1,4%,-1,-2%,6%,7%,-22
CCc1cc(C(=O)N2CCN(S(=O)(=O)c3ccc(Cl)cc3)CC2)sc1C,-10%,/,9.3µM*,/,9.3µM*,/
CCOc1ccc(NC(=O)CN2CCN(CC(=O)Nc3ccc(F)cc3F)CC2)cc1,-17%,/,/,/,/,/
CCCS(=O)(=O)c1c(S(=O)(=O)CCC)c2cc(CC)ccn2c1C(=O)OC,3%,-2,-19%,-43%,?,10
Cc1ccc(S(=O)(=O)N2CCC(=O)N(C(COCc3ccc(Cl)c(Cl)c3)Cc3ccccc3)CC2)cc1 (stereo unspecified),-7%,-3,?,19%,9.3µM*,-12
CC(=O)N1c2ccccc2CC1C(=O)N1CCN(c2cccc(Cl)c2)CC1 (stereo unspecified),6%,/,/,/,/,/
Cc1cccc(Cn2c(C(C)O)nc3ccccc32)c1 (stereo unspecified),0%,3,?,-39%,-9%,-13
CCOc1cccc(CNc2ccc(O)cc2)c1OCc1ccc(Cl)cc1,32µM*,-1,-11%,-10%,?,6
